The values that follow come from PubChem BioAssay (Tox21).

The nature of test [1]: qHTS assay to identify small molecule antagonists of the constitutive androstane receptor (CAR) signaling pathway - cell viability counter screen (AID 1224837). Also: series mostly up to about 92 µM; nearly all actives have a fitted effect of over 45% in size. In short, it runs like this: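 HepG2 cells stably expressing hCAR and a CYP2B6-2.2kb reporter were plated and pre-incubated 4 hr at 37 C/5% CO2, then given compounds at 15 concentrations plus 50 nM CITCO (final). After 23 hr, viability was read by CellTiter-Fluor fluorescence.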

Test [2] is described as follows: qHTS assay to identify small molecule antagonists of the estrogen related receptor signaling pathway with the pleiotropic PPARgamma coactivator (PGC) from Tox21 10K library - cell viability counter screen (AID 1224840; active = well fitted cell-killing curve with a large enough effect in the repeat runs, not every such curve was filed as active; also: nearly all actives have a fitted effect of over 40% in size). In short, it runs like this: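 PGC/ERR cells were seeded at 2,000 cells/well and left 6 hours at 37 C/5% CO2 before pin-tool addition of compounds in DMSO. After 17.5 hours at 37 C, CellTiter-Fluor was added and fluorescence read 30 minutes later.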
(In general: qHTS replaces the single test concentration by a dilution series.)

Test [3] has as its target Thyrotropin receptor (Homo sapiens) (UniProt P16473). Nature of the test: qHTS assay to identify small molecule agonists of the thyroid stimulating hormone receptor (TSHR) signaling pathway (AID 1224843; calls by dose curve; also: nearly all actives have a fitted effect of over 45% in size). In short, it runs like this:
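HEK293 cells stably bearing the thyrotropin receptor were plated at 800 cells/well and challenged with compound (30 min, RT). Accumulated cAMP was quantified via cAMP-d2 competing for cryptate-tagged antibody.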

The nature of test [4]: qHTS assay to identify small molecule agonists of the hypoxia (HIF-1) signaling pathway - cell viability counter screen (AID 1224844; calls by dose curve; also: nearly all actives have a fitted effect of over 50% in size). In short, it runs like this: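 HRE-bla ME-180 cells in medium with 0.5% dialyzed FBS were preincubated 5 hrs at 37C, exposed to compounds for 17 hrs, then viability was read as CellTiter-Glo luminescence after 30 min at room temperature, in the reporter wells.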

Test [5] is described as follows: qHTS assay to identify small molecule agonists of H2AX (AID 1224845; active = well fitted activation curve with a large enough effect in the signal ratio in the repeat runs, not every such curve was filed as active; the % refers to the signal ratio). In short, it runs like this: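 Phospho-H2AX Ser139 measured by HTRF (ex 320 nm; em 665 and 620 nm) after 24 hr antibody incubation. Compounds, 15 concentrations, 0.76% DMSO, were applied to CHO-K1 cells for 3hr at 37C before lysis.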
The nature of test [6]: qHTS assay to identify small molecule agonists of the hypoxia (HIF-1) signaling pathway (AID 1224846; active = well fitted activation curve with a large enough effect in the signal ratio in the repeat runs, not every such curve was filed as active; the % refers to the signal ratio). In short, it runs like this:
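HRE-bla ME-180 cells (beta-lactamase reporter under hypoxia response element) were plated at 2,000 cells/well in medium with 0.5% dialyzed FBS, rested 5 hrs, then given compounds in DMSO for 17 hrs at 37C, 5% CO2. Reporter induction was read with CCF4-AM FRET substrate.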

The nature of test [7]: qHTS RealTime-Glo MT Cell Viability Assay in HepG2 cells - 24 hour (AID 1224867). Also: nearly all actives have a fitted effect of over 50% in size. In short, it runs like this:
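Viability was tracked continuously by NanoLuc luminescence from prosubstrate reduced by living HepG2 cells, at successive time points over 40 h of compound exposure. Cells with reagent were preincubated 5 h at 37 °C before compound addition.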

A short description of test [8]: qHTS RealTime-Glo MT Cell Viability Assay in HEK293 cells - 32 hour (AID 1224868). Also: nearly all actives have a fitted effect of over 50% in size. Also: potency is read from the fitted curve at half-maximal effect. In short, it runs like this:
(§1)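 Viability tracked continuously by luminescence as live cells reduce a prosubstrate for NanoLuc; HEK293 cells preincubated 5 h, compound-treated at 37 C, and read at 0, 8, 16, 24, 32 and 40 h.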

The nature of test [9]: A CellTox Green Cytotoxicity Assay to monitor cytotoxicity in HEK293 cells - 0 hour (AID 1224869). Also: nearly all actives have a fitted effect of over 50% in size. In short, it runs like this:
(§2)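 HEK293 cells premixed with CellTox Green dye were seeded at 600 cells/well and left 5 h at 37 C/5% CO2 before pin transfer of 23 nL compound in DMSO. Fluorescence from dye bound to dead-cell DNA was read during 40 h treatment.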

Test [10] in a line: A CellTox Green Cytotoxicity Assay to monitor cytotoxicity in HEK293 cells - 40 hour (AID 1224871). Also: nearly all actives have a fitted effect of over 45% in size. In short, it runs like this: as §2
Test [11] can be described thus: qHTS RealTime-Glo MT Cell Viability Assay in HEK293 cells - 16 hour (AID 1224872). In short, it runs like this:
as §1

A short description of test [12]: qHTS RealTime-Glo MT Cell Viability Assay in HepG2 cells - 8 hour (AID 1224873). Also: nearly all actives have a fitted effect of over 55% in size. In short, it runs like this:
(§3)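 Real-time viability: cells seeded at 600 per well together with NanoLuc and cell-permeant prosubstrate, compounds added after 5 h incubation. Luminescence tracked at 0, 8, 16, 24, 32 and 40 h of exposure.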

Test [13] addresses Nuclear receptor subfamily 1 group I member 3 (Homo sapiens) (UniProt Q14994). As to the kind of experiment: qHTS assay to identify small molecule antagonists of the constitutive androstane receptor (CAR) signaling pathway (AID 1224838). Also: nearly all actives have a fitted effect of over 40% in size. In short, it runs like this:
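HepG2 cells stably co-transfected with hCAR and a CYP2B6-2.2kb luciferase reporter were seeded 4 h before compound addition at 15 concentrations. Cells were stimulated with 50 nM CITCO (final) for 24 h at 37 C; luciferase luminescence was then read.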

Test [14] has the same target. As to the kind of experiment: qHTS assay to identify small molecule agonists of the constitutive androstane receptor (CAR) signaling pathway (AID 1224839). Also: nearly all actives have a fitted effect of over 15% in size. Also: potency is read from the fitted curve at half-maximal effect.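 As to activation: HepG2 cells stably carrying human CAR and a CYP2B6 luciferase reporter; series mostly up to about 92 µM.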 In short, it runs like this:
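Using human hepatoma HepG2 cells engineered with hCAR and a CYP2B6-2.2kb reporter, 15-concentration compound series were incubated 24 h alongside PK11195 at 0.75 uM final, with luminescence quantified afterwards.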

Test [15] is described as follows: qHTS assay to identify small molecule agonists of H2AX - cell viability counter screen (AID 1224847; calls by dose curve; also: nearly all actives have a fitted effect of over 30% in size; also: potency is read from the fitted curve at half-maximal effect). In short, it runs like this:
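After overnight plating of 1000 CHO-K1 cells per well, a 15-concentration compound series was applied for 3 hr at 37C. Luminescence from CellTiter-Glo, read following 30 min at room temperature, reflected cell viability.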

Test [16] can be described thus: qHTS RealTime-Glo MT Cell Viability Assay in HepG2 cells - 40 hour (AID 1224870). Also: nearly all actives have a fitted effect of over 50% in size. In short, it runs like this: as §3
Test [17] in a line: qHTS assay to identify small molecule antagonists of the estrogen related receptor (ERR) signaling pathway from Tox21 library (AID 1224848). Also: nearly all actives have a fitted effect of over 50% in size. In short, it runs like this:
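Reading was by luminescence 30 min after ONE-Glo addition. Before that, ERR cells at 2,000 per well had rested 6 h at 37 C/5% CO2 and then received pin-tooled compounds in DMSO for 18 h at 37 C.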

Test [18] is described as follows: qHTS assay to identify small molecule antagonists of the estrogen related receptor signaling pathway with the pleiotropic PPARgamma coactivator (PGC) from Tox21 10K library (AID 1224841; call rule not given here). In short, it runs like this:
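PGC/ERR reporter cells were seeded at 2,000 cells/well and held 6 hours at 37 C/5% CO2 before pin-tool addition of compounds in DMSO. After 18 hours at 37 C, One-Glo was added and luminescence read after 30 minutes at room temperature.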

A short description of test [19]: qHTS assay to identify small molecule agonists of the estrogen related receptor signaling pathway with the pleiotropic PPARgamma coactivator (PGC) from Tox21 10K library (AID 1224842). Also: nearly all actives have a fitted effect of over 15% in size. In short, it runs like this:
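Luminescence from One-Glo (30 min, room temperature) measured after PGC/ERR cells had 18 h at 37 C with pinned compound (23 nL in DMSO). Cells had been seeded at 2,000 per well and pre-incubated 6 h.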

“And” between values parts separate entries of the source, which are not always exact repeats. Identical values can stand only once. Records with an inconclusive call do not appear. The source made the active and inactive calls. Unless noted, calls follow the shape of the dose curve; as a rule, active = well fitted curve in the direction sought with a large enough effect in the repeat runs; inconclusive = weak or mixed curves; inactive = no such curve, though single readings can be large; an effect the other way counts as inactive or inconclusive.

Chain of Thyrotropin receptor (Homo sapiens) (P16473 whole entry, looked up): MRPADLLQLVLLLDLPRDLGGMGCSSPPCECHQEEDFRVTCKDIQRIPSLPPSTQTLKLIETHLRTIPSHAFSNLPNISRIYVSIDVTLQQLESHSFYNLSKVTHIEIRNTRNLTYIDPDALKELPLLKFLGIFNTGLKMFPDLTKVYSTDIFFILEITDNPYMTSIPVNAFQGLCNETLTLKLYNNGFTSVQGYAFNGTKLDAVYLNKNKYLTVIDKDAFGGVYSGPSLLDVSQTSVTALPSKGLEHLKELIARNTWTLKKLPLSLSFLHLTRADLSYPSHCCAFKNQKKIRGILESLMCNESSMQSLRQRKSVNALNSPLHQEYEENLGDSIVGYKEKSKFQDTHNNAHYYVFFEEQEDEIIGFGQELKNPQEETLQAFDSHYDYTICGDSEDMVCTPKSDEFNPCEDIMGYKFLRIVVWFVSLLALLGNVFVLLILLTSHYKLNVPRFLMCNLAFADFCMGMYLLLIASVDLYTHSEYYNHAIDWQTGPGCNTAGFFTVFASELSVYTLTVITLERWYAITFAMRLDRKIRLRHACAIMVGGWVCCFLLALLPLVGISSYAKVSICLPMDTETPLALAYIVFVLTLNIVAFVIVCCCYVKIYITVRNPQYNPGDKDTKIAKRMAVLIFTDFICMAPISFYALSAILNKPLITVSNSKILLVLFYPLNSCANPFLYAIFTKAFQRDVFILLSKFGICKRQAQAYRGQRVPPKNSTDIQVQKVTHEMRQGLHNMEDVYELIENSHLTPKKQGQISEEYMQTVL
Chain of Nuclear receptor subfamily 1 group I member 3 (Homo sapiens) (Q14994 whole entry, looked up): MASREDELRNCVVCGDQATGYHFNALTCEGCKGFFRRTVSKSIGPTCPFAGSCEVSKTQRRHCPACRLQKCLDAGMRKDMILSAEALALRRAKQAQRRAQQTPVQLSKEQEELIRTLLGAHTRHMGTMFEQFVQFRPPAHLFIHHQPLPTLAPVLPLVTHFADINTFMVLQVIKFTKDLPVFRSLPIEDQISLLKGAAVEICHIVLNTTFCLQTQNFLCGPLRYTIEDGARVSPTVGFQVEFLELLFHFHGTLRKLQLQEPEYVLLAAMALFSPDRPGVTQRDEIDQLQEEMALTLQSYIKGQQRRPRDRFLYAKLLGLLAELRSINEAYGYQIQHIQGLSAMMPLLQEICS

`CCNc1nc(NC(C)(C)C)nc(SC)n1`: the Potency result in test [1], in [2], in test [3], in [4], in [5] and in test [9] was “inactive” each time. For the same compound, the Potency entry in [10] was “inactive”. Also, the call in test [6], in test [7], in [11] and in test [12] was inactive. In addition, the Potency in test [8] was 43.1 µM (active).
Turning to `O=S(=O)(c1ccc(O)cc1)c1ccc(O)cc1`, the Potency entry in test [1], in [13], in [14], in [2], in [4] and in [15] was “inactive” throughout. The Potency result in [8], in test [9] and in test [10] was “inactive” each time. Also, the outcome in test [6], in test [7], in [16], in test [11] and in test [12] was inactive.
Consider `CCN(CC)c1ccccc1`, for which the Potency result in test [1], in test [2], in test [4], in test [5], in [15] and in test [8] was “inactive” each time. Moreover, the Potency entry in test [9] and in test [10] was “inactive” each time. In addition, the result in test [6], in test [7], in [16] and in test [11] was inactive.
For the compound `C=CC(N)=O`, the Potency entry in test [1], in test [2], in test [3], in test [4], in test [15] and in [17] was “inactive” each time. Moreover, the Potency entry in test [8], in test [9] and in test [10] was “inactive” in each case. Further, the compound was classed as inactive in test [6], in test [7], in test [16], in [11] and in test [12].
As for `CCCCN(CCCC)SN(C)C(=O)Oc1cccc2c1OC(C)(C)C2`, the Potency entry in test [1], in [13], in test [2], in test [3], in test [4] and in test [9] was “inactive” throughout. Besides, in [10], the Potency entry was “inactive”. The compound was classed as inactive in [6], in [7], in test [16] and in test [12].
In the case of `O=S(=O)(c1ccc(Cl)cc1)c1cc(Cl)c(Cl)cc1Cl`, the Potency entry in test [1], in [13], in [2], in [4], in test [8] and in [9] was “inactive” each time. In [10], the Potency result was “inactive”. Also, the Potency is 30.6 µM (active) and 27.3 µM (active) in test [14]; 89.6 µM (active) in test [15]. The outcome in test [6], in test [7] and in test [11] was inactive.
For `c1ccc(-c2ccccc2)cc1`, the Potency result in test [1], in test [2], in test [3], in test [4], in test [5] and in [8] was “inactive” each time. The Potency entry in [9] and in [10] was “inactive” throughout. In addition, the call in test [6], in test [7], in test [16] and in test [11] was inactive.
Turning to `CC(Oc1ccc(Cl)cc1Cl)C(=O)O` (configuration not stated), the Potency entry in [1], in [2], in test [3], in test [4], in test [5] and in test [15] was “inactive” throughout. Besides, the Potency result in test [8], in [9] and in [10] was “inactive” each time. Further, the outcome in [6], in test [7] and in test [11] was inactive.
For `CC(C)(C)OOC(=O)c1ccccc1`, the Potency entry in [1], in test [13], in test [14], in [2], in test [4] and in test [5] was “inactive” each time. Besides, the Potency entry in [15], in test [8], in test [9] and in [10] was “inactive” each time. In addition, the compound was classed as inactive in test [6], in test [7], in test [16], in test [11] and in [12].
With `CC(C)OC(=O)Nc1ccccc1`, the Potency result in test [1], in test [13], in test [2], in test [18], in test [3] and in test [4] was “inactive” throughout. Further, the Potency entry in [5], in [15], in test [17], in [8], in test [9] and in test [10] was “inactive” each time. Moreover, the compound was called inactive in test [19], in test [6], in [7], in test [16], in [11] and in [12].
